High-throughput results as filed in PubChem BioAssay.
Sampled rows, rich in hits. Any-hit rate of the full collection: about 2.4%.
Cruzain inh noDet = blocks cruzain activity in detergent-free assay; purified cruzain, Z-FR-AMC fluorescence, no detergent; Potency, µM, without a hit: max response, negative = inhibition, usual class: inhibitors; hit rate 2.3% among 200,000;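 further: plate controls were enzyme without inhibitor for no effect and buffer without enzyme for full effect; nearly all actives have a fitted effect of over 40% in size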
Target sequence (P25779 123-467 limits assumed): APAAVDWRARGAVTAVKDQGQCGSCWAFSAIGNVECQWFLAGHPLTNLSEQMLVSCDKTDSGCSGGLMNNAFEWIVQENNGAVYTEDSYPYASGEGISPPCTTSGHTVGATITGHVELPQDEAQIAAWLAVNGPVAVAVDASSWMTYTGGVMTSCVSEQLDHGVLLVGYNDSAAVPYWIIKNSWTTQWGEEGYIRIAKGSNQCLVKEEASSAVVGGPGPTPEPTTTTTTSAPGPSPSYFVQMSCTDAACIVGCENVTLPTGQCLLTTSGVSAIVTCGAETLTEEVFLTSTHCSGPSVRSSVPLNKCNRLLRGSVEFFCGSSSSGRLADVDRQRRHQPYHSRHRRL
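Detergent-free condition (0.00005% Triton X-100) in acetate buffer pH 5.5 with DTT. 1.5 nM enzyme and compound were pre-mixed 15 min, then 2 uM Z-FR-AMC substrate added; reaction progress from fluorescence change between first and third reads (60 s).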
Cruzain Triton = cruzain (T. cruzi) inhibition with detergent; purified cruzain, Z-FR-AMC fluorescence, 0.01% Triton; Potency, µM, without a hit: max response, negative = inhibition, hits mostly inhibitors; hit rate 0.43% among 200,000; AID 1478;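 further: plate controls were neutral wells for no effect and buffer without enzyme for full effect; nearly all actives have a fitted effect of over 40% in size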
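Purified cruzain (1.5 nM final) was preincubated with compounds for 15 min at room temperature in 100 mM sodium acetate pH 5.5, 5 mM DTT, 0.01% Triton X-100. Reaction started with 2 uM Z-FR-AMC; AMC fluorescence change over 60 s gave activity.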
Starred values were filed as active, the others as inactive; ? = inconclusive; ! = repeats disagree. The call rests on the fitted dose curve; in most records, active means well fitted curve in the direction sought with a large enough effect; inconclusive means small, poorly fitted or top-dose-only effect, or another doubt; inactive means no such curve, though single readings can be large; an effect the other way counts as inactive or inconclusive. Potency means the concentration at half of the fitted maximal effect.

SMILES	Cruzain inh noDet	Cruzain Triton
COc1ccccc1Nc1nc(-c2c(C)[nH]c3ccccc23)cs1	25.1µM*	-5.1%
O=C(NCc1ccc(Cl)cc1)c1cc2ccccc2o1	-6.2%	-6.1%
CCC(=O)N1CCc2cc(Br)cc(S(=O)(=O)N3CCCC(C(=O)Nc4ccc(C(C)C)cc4)C3)c21 (configuration not stated)	12.8%	-3.7%
CCOCCCn1c(SCC(=O)OCC)nc2c(sc3ccccc32)c1=O	10.4%	1.4%
O=C(Cn1c(=O)n(Cc2ccc(C(=O)NCc3ccc4c(c3)OCO4)cc2)c(=O)c2ccccc21)Nc1ccccc1F	12.6µM*	-1.9%
COc1ccc(/C=C2\SC(=O)N=C2N)cc1	31.6µM*	0.3%
O=C(O)c1cc2ccc3ccccc3c2oc1=O	25.1µM*	?
O=C(NCCCN1CCN(Cc2ccccc2)CC1)C1CCN(c2nnc(-n3cccc3)s2)CC1	-9.4%	-6.8%
COc1cc2c(cc1NC(=O)COC(=O)[C@@H](NS(=O)(=O)c1ccccc1)C(C)C)oc1ccccc12	?	-1.7%
CCOC(=O)C1=C(C)NC(C)=C(C(=O)OCC)C1c1cccs1	6.9%	-3.7%
CCc1ccc(NC(=O)c2ccc3c(O)c(S(=O)(=O)c4ccc(Cl)cc4)c(=O)[nH]c3c2)cc1	-4.8%	-5.0%
O=C(Nc1ccc(NC(=S)NC(=O)c2cccs2)cc1)c1ccccc1	13.8%	-4.0%
Cc1ccc(-c2csc(NC(=S)NC(=O)c3cccs3)n2)cc1	15.8µM*	-3.1%
N#C/C(=C\C=C\c1ccccc1)c1nc(-c2ccc3c(c2)OCO3)cs1	25.1µM*	-4.1%
Cc1cc(C(=O)CN2C(=O)NC3(CCCCC3C)C2=O)c(C)n1Cc1cccs1 (configuration not stated)	31.6µM*	-4.5%
COc1cccc(/C=N/NC(=O)c2ccc(-c3ccccc3)cc2)c1O	15.8µM*	1.0%
CCN(CC)c1ccc(/C=N/Nc2nc3ccccc3[nH]2)cc1	?	-9.5%
Clc1ccc(-n2c(Cc3ccccc3)nnc2SCc2nc(-c3cccs3)no2)cc1	12.6%	-9.9%
O=C1O/C(=C/c2ccccc2)N=C1c1ccccc1	15.8µM*	12.6µM*
CCOc1ccccc1NC(=O)CC1Nc2ccccc2NC1=O (configuration not stated)	?	-9.3%
COc1ccc(OC)c(NC(=O)Cn2cnc3sc(C)c(S(=O)(=O)N4CCN(c5ccccc5OC)CC4)c3c2=O)c1	10.4%	-1.3%
COc1cc(/C=N/O)cc(Cl)c1OC	-2.5%	-3.2%
COc1ccc(-c2cc3ccccc3oc2=O)cc1NC(=O)c1ccc([N+](=O)[O-])o1	-22.4%	-3.6%
CC(=O)Nc1ccc(S(=O)(=O)NCc2ccc3c(c2)cc(C)n3C)cc1	-5.7%	-0.1%
Cc1ccc2oc(-c3cc(NC(=O)/C=C/c4ccco4)ccc3Cl)nc2c1	?	-9.0%
SMILES	Cruzain inh noDet	Cruzain Triton
CCOc1ccc(Br)cc1S(=O)(=O)Nc1ccc(C(=O)Nc2ccccc2OC)cc1	15.8µM*	-5.0%
C/C(=N/NS(=O)(=O)c1ccc(Cl)cc1)c1cccc(NC(=O)c2ccc(Cl)cc2Cl)c1	25.1µM*	1.2%
Cc1ccc(Oc2ccccc2/C=C2\SC(=O)N(C)C2=O)cc1	-17.5%	-3.5%
CN(C)c1ccccc1	-1.3%	0.1%
CCOc1ccc(C(=O)c2c(N)c(-c3nc(-c4ccc5c(c4)OCO5)cs3)c3ccccn23)cc1	-18.6%	-1.7%
CCc1nn(CC(=O)NCCc2ccc(OC)cc2OC)c(=O)c2cc3c(OC)cccc3n12	-7.9%	-0.4%
CC1=NN(c2nc(-c3ccc(Cl)cc3)cs2)C(=O)C1	7.94µM*	-18.7%
CCC(=O)Nc1ccc(NC(=O)CSc2nc3cc4c(cc3cc2C)CCC4)cc1	25.1µM*	5.7%
Cc1sc(NC(=O)c2cccs2)nc1-c1ccccc1	1.9%	-7.6%
CCOc1cc(Cl)c(S(=O)(=O)n2cc(C)nc2CC)cc1Cl	21.4%	-7.7%
COc1ccc(-c2nn(C)c3sc(C(=O)N4CCN(c5cc(Cl)ccc5C)CC4)cc23)cc1OC	-5.9%	-7.5%
CCCCCn1c(CNC(=O)c2ccc(F)cc2)nc2ccccc21	16.3%	-17.9%
COc1cccc(-n2c(SCC(=O)Nc3cccc(C)c3)nc3c([nH]c4ccccc43)c2=O)c1	31.6µM*	-0.5%
CCOc1ccc(S(=O)(=O)N2CCN(Cc3nc4ccc(C)cc4o3)CC2)cc1	18.2%	-6.3%
Cc1cn2c(=O)cc(COc3cccc(NC(=O)c4ccc(C(C)(C)C)cc4)c3)nc2s1	?	-4.0%
c1ccc2c(-n3ccnc3)nc(-c3ccoc3)nc2c1	-1.9%	-5.1%
COC(=O)c1sc(N)c(C(=O)OC)c1COC(=O)[C@@H](NS(=O)(=O)c1cccc(Cl)c1)C(C)C	10.4%	-7.6%
Cc1cccc(NC(=S)N(Cc2cccs2)Cc2cc3cc(C)ccc3[nH]c2=O)c1	?	-6.3%
CC(=O)c1cc(-c2ccccc2)n(CCC(=O)NCc2ccc(C)cc2)c1C	-0.8%	-4.5%
CCCn1c(-c2ccc(F)cc2)nc2c(NC3CC4CCC(C3)N4C)nc(C)nc21 (configuration not stated)	-1.2%	-2.8%
Cc1cc(/C=C(\C#N)c2nc3ccccc3[nH]2)c(C)n1C	?	-4.2%
Cc1ccc(Cl)cc1NC(=O)CN1C(=O)C(C)(C)c2cc(S(=O)(=O)N3CCCCC3)ccc21	?	0.0%
CC(C)N(C)C1CCN(S(=O)(=O)c2ccc3[nH]c(=O)ccc3c2)CC1	-11.1%	-0.3%
Cc1cc(C)nc(Nc2ccc(N3CCOCC3)cc2)n1	?	0.2%
C=CCn1c(SCC(=O)Nc2ccccc2)nc2scc(-c3cccs3)c2c1=O	25.1µM*	-6.1%
SMILES	Cruzain inh noDet	Cruzain Triton
O=C1/C(=C/c2ccccc2)NC(=S)N1C(c1ccccc1)c1ccccc1	20µM*	-3.4%
O=C(c1ccco1)[C@@H]1[C@@H]2C(=O)N(c3ccc(F)cc3)C(=O)[C@@H]2C2c3ccccc3C=CN21 (some centres not stated)	-8.1%	-6.5%
COc1cccc(NS(=O)(=O)c2ccc3[nH]cc(C(=O)NCCc4ccccc4)c(=O)c3c2)c1	12.6µM*	-2.5%
Cc1c(C)n(Cc2ccccc2)c2ccc(C(=O)NCc3ccccc3F)cc12	?	0.8%
O=[N+]([O-])c1ccc(Nc2ccccc2)cc1	-11.1%	-10.5%
O=c1c(N2CCCCC2)csc2ccc(F)cc12	3.7%	-3.7%
O=C(Nc1nc(-c2ccccc2)cs1)c1ccc(S(=O)(=O)N2CCc3ccccc32)cc1	6.31µM*	-1.1%
N#Cc1ccc(-c2csc(NC(=O)c3ccc(S(=O)(=O)N4CCc5ccccc5C4)cc3)n2)cc1	6.31µM*	-2.2%
COc1cccc(Cn2c(=O)c(-c3cccs3)nc3cnc(OC)nc32)c1	11.7%	2.8%
Cc1cc(C)cc(NC(=S)NCc2ccc3[nH]c4c(c3c2)CCCC4)c1	31.6µM*	-0.8%
COc1ccc(C)cc1NC(=O)C1CCN(S(=O)(=O)c2ccc3[nH]c(=O)oc3c2)CC1	2.3%	-2.3%
OCCCNC(=S)Nc1ccc2nc(-c3ccccn3)c(-c3ccccn3)nc2c1	-13.4%	-3.9%
Cc1ccc(N=c2c([N+](=O)[O-])nn(-c3ccccc3)n2O)c(C)c1	?	-6.6%
COc1ccc(NC(=O)c2ccco2)cc1NC(=O)COc1ccccc1Cl	6.1%	-2.3%
Cc1ccc(N2CCn3c2nc2c3c(=O)n(CCCc3ccccc3)c(=O)n2C)cc1C	-0.4%	-2.5%
Cc1cccc(NC(=O)Cn2c(=O)n(Cc3ccc4c(c3)OCO4)c(=O)c3ccccc32)c1	20µM*	-6.0%
